# High-throughput results from PubChem BioAssay.
# KDM4E inh – qHTS Assay for Inhibitors of Human Jumonji Domain Containing 2E (JMJD2E); Potency, µM (highest dose often 57.1 µM), most hits filed as inhibitors; JMJD2E catalytic domain, FDH-coupled NADH fluorescence (FDH is formaldehyde dehydrogenase); Lysine-specific demethylase 4E (Homo sapiens), B2RXH2; AID 2147, 2009; 230,000 compounds, 1.6% hits; active means well fitted inhibition curve with a large enough effect, not every such curve was filed as active; inconclusive means small, poorly fitted or top-dose-only effect, or another doubt; inactive means no such curve, though single readings can be large or run the other way; further: nearly all actives have a fitted effect of over 50% in size
# Sfp inh – qHTS Assay for Inhibitors of Bacillus subtilis Sfp phosphopantetheinyl transferase (PPTase) | 4'-phosphopantetheinyl transferase ffp (Bacillus subtilis), Q9F4F7 | Biochemical Sfp PPTase activity, qHTS | Potency, µM, hits mostly inhibitors | 310,000 compounds, 3.5% hits | AID 1490, 2009;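 further: the enzyme is Sfp with the accession as filed and its product quenches rhodamine fluorescence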
#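 Buffer: 50 mM Hepes-Na pH 7.6, 10 mM MgCl2, 0.01% Nonidet P-40, 0.01% BSA. Enzyme 15 nM, pre-exposed to compound 15 min; substrates then added and fluorescence change tracked over 30 min.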
# ALDH1A1 block – qHTS Assay for Inhibitors of Aldehyde Dehydrogenase 1 (ALDH1A1); Purified ALDH1A1, NADH fluorescence, propionaldehyde substrate; Aldehyde dehydrogenase 1A1 (Homo sapiens), P00352; 220,000 compounds, 7.3% hits; Potency, µM (highest dose often 75.3 µM), usual class: inhibitors; active means well fitted inhibition curve with a large enough effect, not every such curve was filed as active; inconclusive means small, poorly fitted or top-dose-only effect, or another doubt; inactive means no such curve, though single readings can be large or run the other way
# Target sequence (P00352 whole entry, looked up): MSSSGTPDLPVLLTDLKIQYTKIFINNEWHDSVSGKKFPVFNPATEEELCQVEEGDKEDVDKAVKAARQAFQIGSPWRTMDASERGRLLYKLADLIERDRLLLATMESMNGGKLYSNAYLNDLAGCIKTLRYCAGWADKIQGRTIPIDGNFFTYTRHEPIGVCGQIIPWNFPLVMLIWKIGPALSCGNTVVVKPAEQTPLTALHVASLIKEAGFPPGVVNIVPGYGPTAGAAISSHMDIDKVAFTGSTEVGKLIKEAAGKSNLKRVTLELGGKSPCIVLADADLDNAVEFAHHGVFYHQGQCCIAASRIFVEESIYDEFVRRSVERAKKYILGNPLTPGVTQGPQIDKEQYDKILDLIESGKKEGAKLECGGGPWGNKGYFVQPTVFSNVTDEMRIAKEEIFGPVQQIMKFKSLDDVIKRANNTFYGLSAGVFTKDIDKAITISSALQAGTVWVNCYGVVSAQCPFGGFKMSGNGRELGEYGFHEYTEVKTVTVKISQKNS
# miR-21 act – qHTS Assay for Modulators of miRNAs and/orActivators of miR-21; HeLa miR-21 FLuc reporter, luciferase, 48 h; Potency, µM (highest dose often 38.3 µM), actives largely listed as activators; 340,000 tested, under 10 active; AID 2288, 2010;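 further: miR-21 action dims this reporter so a rising signal means less miR-21 action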
#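 HeLa cells stably expressing CMV-driven firefly luciferase with a downstream miR-21 binding sequence, endogenously expressing miR-21, were treated with titrations (up to about 40uM final) for 48 hours at 37 degree Celsius. Luciferase luminescence was read after lysis.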
# Lamin A splicing – qHTS Assay for Modulators of Lamin A Splicing; HeLa LMNA splicing GFP/RFP minigene ratio, 48 h; Potency, µM (doses to about 46.1 µM), actives largely listed as inhibitors; 200,000 compounds, 0.01% hits; AID 1487, 2009; active means well fitted inhibition curve with a large enough effect in the signal ratio, with a control signal flat, not every such curve was filed as active; inconclusive means small, poorly fitted or top-dose-only effect, or effect the other way, or a change in a side signal; the % refers to the signal ratio
#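 S3 HeLa cells stably expressing lamin A-EGFP splicing minigene plus DsRed2, 600 cells/well, 48 h compound exposure at 37C. Laser-scanning cytometry; analysed as GFP (500-530 nm)/RFP (575-640 nm) total intensity ratio; 0.5% DMSO vehicle.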
# G9a inh – qHTS Assay for Inhibitors of Histone Lysine Methyltransferase G9a; Histone-lysine N-methyltransferase EHMT2 (Homo sapiens), Q96KQ7; G9a H3K9 monomethylation, AlphaScreen, 2 h; Potency, µM (top dose mostly 102 µM), most hits filed as inhibitors; 350,000 compounds, 8.8% hits; further: nearly all actives have a fitted effect of over 75% in size
#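 Compounds were preincubated with 20 nM G9a for 15 min, after which biotinylated H3K9 peptide (500 nM) and SAM (20 uM) started a 2 h room-temperature reaction. Monomethylated product was quantified by antibody-based AlphaScreen chemiluminescence.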
# A number is an active result; n = inactive; u = inconclusive; x = no result given; [ ] = dose if it differs, or a comment. The list is not random: actives were taken first. Their share in the collection is about 13%. Unless noted, the call rests on the fitted dose curve; in most records, active means well fitted curve in the direction sought with a large enough effect; inconclusive means small, poorly fitted or top-dose-only effect, or another doubt; inactive means no such curve, though single readings can be large; an effect the other way counts as inactive or inconclusive.
SMILES,KDM4E inh,Sfp inh,ALDH1A1 block,miR-21 act,Lamin A splicing,G9a inh
CN(C)c1ccc(C2C3C(=O)N(c4ccc(C(=O)O)cc4)C(=O)C3ON2c2ccccc2)cc1 (stereo not drawn),n,n,u,n,n,u
CC(=O)n1cc(N(C(=O)CCl)c2ccc([N+](=O)[O-])cc2)c2ccccc21,n,n,x,u,x,50µM
COc1cccc(NC(=O)Cn2c(=O)n(-c3cccc(OC)c3)c(=O)c3sc4ccccc4c32)c1,x,x,x,n,x,n
CCCCOCCOCCOCc1cc2c(cc1CCC)OCO2,x,n,10µM,x,u,n
COc1cccc(Cn2c(=O)cnc3cnc(Oc4ccccc4)nc32)c1,x,n,n,x,n,n[0.501 µM]
Cc1ccc(NC(=O)N2CCC(CN3CCC(C)CC3)CC2)cc1F,x,x,x,n,u,n
O=C(COC(=O)c1ccco1)Nc1nc2ccc([N+](=O)[O-])cc2s1,n,n,n,n,x,x
COc1ccc(N2C3=C(CC4=C2CC(C)(C)CC4=O)C(=O)CC(C)(C)C3)cc1,u,18µM,u,u,u,u
Cc1ccc(NC(=O)c2cnccn2)nc1,x,n,x,n,x,45µM
CC(C)c1[nH]nc2c1C(c1cccnc1)C(C#N)=C(N)O2 (stereo not drawn),n,n,8.9µM,n,n,u
CC(C)OC(=O)CSc1nc2ccccc2s1,n,n,11.2µM,n,n,n[12.7 µM]
COc1ccc(C(=O)Nc2cc(-c3ccccc3)nn2-c2ccccc2)cc1,x,x,x,n,n,n
CCOC(=O)c1sc2cccc(F)c2c1S(=O)(=O)Nc1ccccc1F,x,x,x,n,u,n
CC(=O)OCC1OC(C#Cc2ccc(F)cc2F)C=CC1OC(C)=O (stereo not drawn),x,n,u,x,x,x
Nc1c(-c2cccc([N+](=O)[O-])c2)nc2ccccn12,n,n,7.5µM,n,n,79µM
COc1ccc(C(=O)NNC(=O)c2ccc(C(C)(C)C)cc2)cc1,n,n,n,n,x,n
Cc1ccc(Cn2c(N3CCCCCC3)nc3c2c(=O)[nH]c(=O)n3C)cc1,n,n,1.58µM,n,u,n
NC(=O)CC(NC(=O)c1ccc(Br)cc1)c1ccc(NCc2ccc(F)c(F)c2)c([N+](=O)[O-])c1 (stereo not drawn),n,50µM,x,n,x,u
Cc1ccc(-n2nc3ccc(N)cc3n2)cc1C,x,n,x,n,x,10µM
Cc1ccccc1C(=O)Nc1nnc(S(=O)(=O)N2CCCc3ccccc32)s1,x,x,x,n,n,n
COc1ccc(C(=O)Nc2ccc(S(=O)(=O)NC(C)=O)cc2)cc1[N+](=O)[O-],n,n,u,n,n,50µM
CC(=O)[C@]1(O)Cc2c(O)c3c(c(O)c2[C@@H](O[C@H]2C[C@H](N)[C@H](O)[C@H](C)O2)C1)C(=O)c1c(O)cccc1C3=O,x,u,n,x,x,14µM
CC(C)CCN1C(=O)c2ccccc2CC1(C)C(=O)NC1CCC(C)CC1 (stereo not drawn),x,x,x,n,x,n
COc1ccc2ccccc2c1/C=N/Nc1cccc(C(=O)O)c1,x,n,x,n,x,45µM
CC(=O)c1ccc(NC(=O)C2CCN(S(=O)(=O)c3cccc4cccnc34)CC2)cc1,n,n,n,n,n,50µM
SMILES,KDM4E inh,Sfp inh,ALDH1A1 block,miR-21 act,Lamin A splicing,G9a inh
Fc1ccc(OCCCCCCN2CCCC2)cc1,n,n,n,n,u,n
C/C(=N\NC(=O)c1cccc(S(=O)(=O)N2CCOCC2)c1)c1ccc(C#N)cc1,x,n,x,n,x,40µM
C=CCSC1=N/C(=C\c2ccc(C(=O)O)cc2)C(=O)S1,u,40µM,3.5µM,n,x,45µM
COc1ccc(S(=O)(=O)NCc2ccncc2)cc1NC(=O)c1ccccc1C,x,x,x,x,x,8.9µM
CCOC(=O)COn1c(=O)c(-c2ccc(C)cc2)[n+]([O-])c2ccccc21,x,n,x,n,x,n[2.33 µM]
CC(=O)c1cccc(OCC(O)CNCC2COc3ccccc3O2)c1 (stereo not drawn),x,u,x,n,x,n[0.501 µM]
COc1cccc(=O)c2c(C)n(C)c(C)c12,n,u,n,n,n,16µM
CCOc1ccc(S(=O)(=O)N(C)CC(=O)NCc2ccco2)cc1,x,n,x,n,x,n
O=C(Cc1ccc(-n2c(=S)[nH]c3ccccc3c2=O)cc1)N1CCC(N2CCCCC2)CC1,n,n,u,n,n,50µM
CCOC(=O)C1CCN(C(=O)c2cc3cc4ccc(C)cc4nc3o2)CC1,x,n,x,n,x,79.4µM
O=C(Nc1sc2c(c1C(=O)O)CCCCC2)c1cccs1,n,n,u,n,u,u
COc1ccccc1NCC(=O)c1ccc(Cl)cc1,x,50µM,x,u,x,50µM
CCN(C(=O)CSc1nc2cc(C(=O)O)ccc2c(=O)n1Cc1ccccc1)c1ccccc1,x,n,x,n,x,n
CCOC(=O)c1c(NC(=O)COc2ccc(Cl)cc2Cl)sc2c1CCCCC2,x,x,x,n,x,n
COc1ccc(CCN(C)Cc2ccc(OC)c(OCc3ccccc3)c2)cc1OC,n,n,n,n,n,u
CCn1c(=O)n(-c2cccc(Cl)c2)c(=O)c2sc3ccccc3c21,x,x,x,n,x,n
Cc1cccc(NC(=O)CSc2nc3c(sc4ccccc43)c(=O)n2CCCC(=O)NC2CCCC2)c1,x,x,x,n,x,n
Cc1ccc(OCC(=O)N(Cc2ccc(N(C)C)cc2)CC2CCCO2)cc1C (stereo not drawn),x,x,x,n,x,14.1µM
O=C1c2ccccc2C(=O)N1Cc1nn2c(-c3ccc(Cl)cc3)nnc2s1,n,n,14µM,n,n,n
O=C(c1ccc(NC2=NC3CS(=O)(=O)CC3S2)cc1)N1CCN(c2ccc([N+](=O)[O-])cc2)CC1 (stereo not drawn),x,n,x,n,x,x
O=C(c1ccco1)N1CCN(C2CC(=O)N(c3ccc(F)c(Cl)c3)C2=O)CC1 (stereo not drawn),x,n,x,n,x,28µM
CCCc1cc(-n2ccnc2)n2c(nc3ccccc32)c1C#N,u,n,u,n,u,39.8µM
COc1ccc(CN2CCSCC2)cc1C,n,n,n,n,n,10µM
Cc1ccc2nc(NC(=O)C3CCN(S(=O)(=O)c4cccc5nsnc45)CC3)sc2c1,n,n,n,n,u,n
Cc1ccc(C(Nc2ccccn2)c2ccc3cccnc3c2O)cc1 (stereo not drawn),x,x,x,n,x,7.9µM
CCOc1ccc(C(=O)Nc2ccc(C(=O)OCc3cc(=O)n4c(C)csc4n3)cc2)cc1,x,x,x,u,u,n
